Screens: PubChem, National Center for Advancing Translational Sciences (NCATS)
RGS4 inh: inhibitors of human regulator of G protein signaling 4. P49798. Transcreener GDP fluorescence polarization, RGS4-accelerated GTP hydrolysis. Potency, µM (titrated, usually from 114 µM), inactives show at the top dose activity change, negative = inhibition, most hits filed as inhibitors. hit rate 0.039% among 390,000; active = well fitted inhibition curve with a large enough effect; also: potency is read from the fitted curve at half-maximal effect; % is scaled to controls: 0 for no effect and ±100 for the full control effect; nearly all actives have a fitted effect of over 75% in size
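MLSMR compounds (23 nl, pin-transferred) preincubated 10 min at room temperature with a 500nM (2x) first reagent, then RGS4 at 900nM (2x) plus Transcreener GDP mix added; fluorescence polarization (620/688 nm) read before and after 90 min at 30 °C.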
LDHA inh: blocks human lactate dehydrogenase A; P00338; purified LDHA, NADH/diaphorase-resazurin fluorescence; active compounds read low; activity change, % (values are at about 110 or 230 µM); hit rate 0.15% among 480,000; in the data active = activity change below about -30%;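 also: plate controls were DMSO wells for no effect and wells without enzyme for full effect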
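LDH5 2 nM; NADH 0.06 mM, pyruvate 0.2 mM; 200 mM Tris pH 7.4, EDTA, Tween-20; 5 min RT. Detection: diaphorase 0.133 mg/mL + resazurin 37 µM, fluorescence ex540/em590 at 0 and 20 min; normalized to enzyme-free and DMSO wells.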
DRD3 agonist: agonists of human D3 dopamine receptor; D3R DiscoveRx beta-arrestin cells, luminescence, 90 min; max activation, %; AID 652048; hit rate 0.58% among 410,000; in the data active = max activation above about 30%; also: 0% is about no effect
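Agonist mode: compounds and dopamine controls were applied to plated cells for 90 min at 37 degrees C after an overnight attachment at 1500 cells/well. Luminescent read-out followed 30 - 60 minutes at room temperature with DiscoveRx detection reagent.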
Akt phos inh: blocks phosphorylation of Akt. activity change, % for hits at 50 µM. hit rate 0.32% among 360,000. Neuro2A IGF-stimulated pAkt S473 HTRF, 20 min; active compounds read low; in the data active = activity change below about -80%; also: % is scaled to controls: 0 for no effect and ±100 for the full control effect
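Neuro2A cells in DMEM with 0.5% FBS, overnight at 37 deg C, given compound at single 50 µM final, then IGF (6 nM final) for 20 min at 37 deg C. Lysed; phospho-Akt Ser473 by HTRF after 24 h, 665/615 ratio.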
PI4K2A block: inhibitors of human PI4K2A; Q9BTU6; purified PI4K2A, ADP-Glo luminescence, 1 h; active compounds read low; activity change, negative = inhibition, % at 76.9 µM; hit rate 0.13% among 420,000; AID 1346378; in the data active = activity change below about -50%;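 also: -100% = wells without enzyme as full effect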
Target sequence (Q9BTU6 whole entry, looked up): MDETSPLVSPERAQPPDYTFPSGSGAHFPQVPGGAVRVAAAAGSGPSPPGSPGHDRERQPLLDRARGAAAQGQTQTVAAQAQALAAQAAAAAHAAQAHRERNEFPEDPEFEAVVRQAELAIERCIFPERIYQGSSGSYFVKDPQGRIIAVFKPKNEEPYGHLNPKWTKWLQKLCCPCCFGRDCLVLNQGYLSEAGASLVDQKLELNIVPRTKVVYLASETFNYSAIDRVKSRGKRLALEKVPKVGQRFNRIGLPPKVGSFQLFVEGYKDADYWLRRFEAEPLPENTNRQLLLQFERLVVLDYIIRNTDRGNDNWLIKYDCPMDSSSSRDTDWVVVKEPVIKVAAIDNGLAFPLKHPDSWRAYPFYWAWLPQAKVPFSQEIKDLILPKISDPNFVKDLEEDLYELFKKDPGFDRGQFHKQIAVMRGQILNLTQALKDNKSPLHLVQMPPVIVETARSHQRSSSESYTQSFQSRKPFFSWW
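Compounds are screened against recombinant PI4K2A using PI as substrate and ATP, the latter dispensed at 300 microM. Reactions run one hour at ambient temperature before ADP-Glo detection; full inhibition defined by wells lacking enzyme.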
DRD3 antagonist: blocks the human D3 dopamine receptor. D3R cells, DiscoveRx beta-arrestin luminescence, antagonist mode; active compounds read low. max response, negative = inhibition, %. hit rate 2.5% among 360,000. AID 652054; in the data active = max response below about -50%; also: % is scaled to controls: 0 for no effect and ±100 for the full control effect
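Cells plated overnight at 1500 cells/well, then exposed to library compounds with dopamine controls for 90 minutes at 37 degrees C. DiscoveRx reagent added for 30–60 minutes at room temperature; luminescence read, quantitative HTS format.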
* hit, by the source's call; [ ] = dose if it differs, or a comment. Shown are actives, neighbours in structure and some others; about 2.8% of the full set was active somewhere.

`Cc1ccc(C(=O)O)cc1NC(=O)CC(C)(C)C` gave LDHA inh 7.
CCOC(=O)Cn1nc2oc(=O)c(CCN3CCN(c4ccccc4OC)CC3)c(C)c2c1C was read as LDHA inh -11, DRD3 agonist -7, Akt phos inh inactive, PI4K2A block 0 and DRD3 antagonist -108*.
Screening COc1cc(/C=C(\C#N)C(=O)NCc2ccccc2)ccc1OCc1ccc(C(=O)O)cc1 returned RGS4 inh -10%[11.4 µM], LDHA inh -13, DRD3 agonist 0, Akt phos inh inactive, PI4K2A block -10 and DRD3 antagonist 1.
O=C(CN1C(=O)C2C3C=CC(C3)C2C1=O)OCC(=O)c1ccc(Cl)c([N+](=O)[O-])c1 (configuration not stated) was read as RGS4 inh 18%, LDHA inh -3, DRD3 agonist -30, Akt phos inh inactive, PI4K2A block 5 and DRD3 antagonist -70*.
Screening O=C(CSc1nnc2n(-c3ccccc3)c(=O)c3ccccc3n12)Nc1ccccc1C(F)(F)F returned LDHA inh -2.
For Cc1ccc(CN2CCC(C(=O)c3ccc(F)cc3)CC2)cc1 the results were LDHA inh -4, DRD3 agonist -13, Akt phos inh inactive, PI4K2A block 4 and DRD3 antagonist -122*.
`Cc1nc(Nc2ccc(S(=O)(=O)N3CCCCC3C)cc2)c2nnn(Cc3ccccc3)c2n1` (configuration not stated) gave RGS4 inh -10%, LDHA inh -2, DRD3 agonist -5, Akt phos inh inactive, PI4K2A block 1 and DRD3 antagonist -59*.
For CCc1ccc(-c2noc(CSc3nc4ccccc4c(=O)n3CCCO)n2)cc1 the results were LDHA inh -5.
Cc1nc(SCC(=O)NCC2COc3ccccc3O2)c2c(C)c(C)sc2n1 (configuration not stated) was read as RGS4 inh -4%, LDHA inh -5, DRD3 agonist 93*, Akt phos inh inactive, PI4K2A block -2 and DRD3 antagonist -26.
For CC(=O)c1ccc(NC(=O)CN2CCN(c3ncccn3)CC2)cc1 the results were RGS4 inh 4%[56.9 µM], LDHA inh -14, DRD3 agonist 70*, Akt phos inh inactive, PI4K2A block 0 and DRD3 antagonist -24.
`COc1ccc(C2C(C(C)=O)=C(O)C(=O)N2c2ccc(OC)cc2)cc1` (configuration not stated) gave LDHA inh -1.
COc1cc(NS(=O)(=O)c2ccc(NC(=O)COc3ccccc3Cl)cc2)nc(OC)n1 was read as RGS4 inh -33%, LDHA inh 5, DRD3 agonist 5, Akt phos inh -125%*, PI4K2A block 1 and DRD3 antagonist 0.
Screening Cc1ccc(-c2cnc(CCC(=O)Nc3ccc(Cl)cc3F)o2)cc1 returned LDHA inh -2.
`CCOc1ccc(C(Nc2cccnc2)c2cc(Cl)c3cccnc3c2O)cc1` (configuration not stated) gave RGS4 inh -96%, LDHA inh 9, DRD3 agonist 8, Akt phos inh inactive, PI4K2A block -3 and DRD3 antagonist -58*.
`COc1cc2oc(=O)c(CC(=O)NCCCN(C)C)c(C)c2cc1Cl` gave LDHA inh 7.
For Cc1cccc(CS(=O)(=O)c2nnc([C@H](Cc3ccccc3)NC(=O)OC(C)(C)C)o2)c1 the results were RGS4 inh inconclusive, LDHA inh 1, DRD3 agonist -30, Akt phos inh inactive, PI4K2A block 61 and DRD3 antagonist -77*.
`O=C(N1CCOCC1)N1c2ccccc2Sc2ccccc21` gave RGS4 inh 33%, LDHA inh -3, DRD3 agonist -6, Akt phos inh inactive, PI4K2A block 1 and DRD3 antagonist -77*.
Cc1cc(C(=O)COC(=O)c2nccnc2N)c(C)n1C1CC1 was read as LDHA inh 1.
For CN(C)c1ccc(C(=C2C=CC(=[N+](C)C)C=C2)c2c(O)c(S(=O)(=O)[O-])cc3cc(S(=O)(=O)O)ccc23)cc1 the results were LDHA inh 10 and DRD3 agonist -5.
CCOC(=O)C1CCN(C(=O)c2oc3ccc(S(=O)(=O)N4CC(C)CC(C)C4)cc3c2C)CC1 (configuration not stated) was read as RGS4 inh 4%, LDHA inh -1, DRD3 agonist -3, Akt phos inh -82%*, PI4K2A block 0 and DRD3 antagonist 10.
O=C(c1ccccc1F)N1CCCc2ccccc21 was read as RGS4 inh 28%, LDHA inh -4, DRD3 agonist -3, Akt phos inh inactive, PI4K2A block -1 and DRD3 antagonist 6.
For N#Cc1ccc(C(=O)NC(=S)NC2CCCCC2)cc1 the results were RGS4 inh -5%, LDHA inh 0, DRD3 agonist -4, Akt phos inh inactive, PI4K2A block -2 and DRD3 antagonist -55*.
Screening O=[N+]([O-])c1cccc(/C=N\N2CCN(Cc3ccccc3Cl)CC2)c1 returned RGS4 inh -30%, LDHA inh 0, DRD3 agonist -1, Akt phos inh inactive, PI4K2A block 3 and DRD3 antagonist -78*.
COc1ccc(CNCC2COc3ccccc3O2)cc1 (configuration not stated) was read as RGS4 inh -12%, LDHA inh -13, DRD3 agonist 4, Akt phos inh inactive, PI4K2A block 12 and DRD3 antagonist -100*.
Screening CCc1nc2ccc(C(=O)NCCOc3ccc(OC)cc3)cn2c1N(CCC(C)C)CCN(C)C returned LDHA inh -7, DRD3 agonist -28, Akt phos inh inactive, PI4K2A block -9 and DRD3 antagonist -89*.
`CC(=O)c1ccc(OC2(C)CCN(Cc3ccc(OC(F)(F)F)cc3)C2)cc1` (configuration not stated) gave LDHA inh -3, DRD3 agonist -13, Akt phos inh inactive, PI4K2A block -3 and DRD3 antagonist -12.
`CCOC(=O)CSc1nnc(NC(=O)c2ccco2)s1` gave RGS4 inh -16%, LDHA inh -15, DRD3 agonist -1, Akt phos inh inactive, PI4K2A block 2 and DRD3 antagonist 14.
`O=C(Nc1cccc(N2CCCC2)c1)c1cccs1` gave RGS4 inh -41%, LDHA inh 11, DRD3 agonist -33, Akt phos inh inactive, PI4K2A block 0 and DRD3 antagonist -51*.
